Assay results as given in PubChem BioAssay (NCATS).
Records with an inconclusive call do not appear. A number with no mark means an inactive call. Activity calls are given as the source filed them. The call rests on the fitted dose curve; in most records, active means well fitted cell-killing curve with a large enough effect; inconclusive means small, poorly fitted or top-dose-only effect, or effect the other way; inactive means no such curve, though single readings can be large or run the other way. Positions of bridges follow the written chain, without caps; N, C: chain ends. Non-standard residues stand in square brackets, D forms with d. Residues, ends and D or L forms follow the SMILES beside them. ξ: configuration not given here. *: point of attachment. Octanoyl(6-Me) = CCC(C)CCCCC(=O)*; ξThr(3R) = C[C@@H](O)C(N)C(=O)O; dDab = NCC[C@@H](N)C(=O)O; Dab = NCC[C@H](N)C(=O)O

Assay: Quantitative High-Throughput drug screen in 47 multiple myeloma cell lines against the NCATS MIPE library collection: ARP1_JJKsccF8 cell viability assay (AID 1918928; further: nearly all actives have a fitted effect of over 40% in size;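 on viability: 100% = DMSO only wells and 0% = medium only wells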)
Details: ARP1 myeloma cells viability, CellTiter-Glo ATP, 48 h; series mostly up to 45.8 µM; viability: at the top concentration
Summary of the method: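 Luminescence from CellTiter-Glo, taken after 5 min at room temperature, reports cellular ATP as viability. Cells (500 per well) had been treated 48 h at 37 °C with MIPE 4.0 compounds, scaled between DMSO and medium-only controls.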
Potency means the concentration at half of the fitted maximal effect.

| SMILES | Potency | viability |
| --- | --- | --- |
| O=c1c(O)c(-c2ccc(O)c(O)c2)oc2cc(O)ccc12 | 20.9 µM (active) |  |
| Nc1nc(N)c2nc(-c3cccc(O)c3)c(-c3cccc(O)c3)nc2n1 | 20.9 µM (active) |  |
| O=S(=O)(O)CCSSCCS(=O)(=O)O |  | 123% |
| O=C(Nc1cccc(Nc2ncc(Br)c(NCCc3cnc[nH]3)n2)c1)N1CCCC1 | 18.7 µM (active) |  |
| COc1cc(C(=O)NC2CCN(C)CC2)ccc1Nc1ncc2c(n1)N(C1CCCC1)CCC(=O)N2C(C)C | 29.6 µM (active) |  |
| COc1ccc(S(=O)(=O)Nc2cccnc2Nc2ccc(O)cc2)cc1 | 0.059 µM (active) |  |
| CC(C)Oc1ccc(C(=O)N[C@H](CNC(=O)CN(C)C)Cc2ccc(-c3cn4cccc([C@H](C)O)c4n3)cc2)cc1Cl | 0.935 µM (active) |  |
| COc1cc(C(C)C)c(Oc2cnc(NC(CO)CO)nc2N)cc1I |  | 113% |
| CCC[C@H]1C[C@H](C(=O)N[C@@H]([C@@H]2O[C@@H](SC)[C@@H](O)[C@@H](O)[C@@H]2O)[C@H](C)Cl)N(C)C1 |  | 136% |
| C#CCC(Cc1cnc2nc(N)nc(N)c2n1)c1ccc(C(=O)N[C@@H](CCC(=O)O)C(=O)O)cc1 (stereo partly drawn) | 0.0469 µM (active) |  |
| CCCCCCCCCCCCc1ccc(S(=O)(=O)Nc2nncs2)cc1 |  | 89.9% |
| C[C@](Cc1c[nH]c2ccccc12)(NC(=O)OC1C2CC3CC(C2)CC1C3)C(=O)NC[C@H](NC(=O)CCC(=O)O)c1ccccc1 (stereo partly drawn) |  | 72.5% |
| C[C@H](O)[C@@H]1C(=O)N2C(C(=O)O)=C(S[C@@H]3CN[C@H](CNS(N)(=O)=O)C3)[C@@H](C)[C@@H]12 |  | 95.7% |
| C[C@H]1COc2c(N3CCN(C)CC3)c(F)cc3c(=O)c(C(=O)O)cn1c23 |  | 117% |
| CC(C)n1cnc2c(NCCc3ccc(O)cc3)nc(-c3csc4ccccc34)nc21 | 14.8 µM (active) |  |
| Cc1ccc2nc(NCCN)c3ncc(C)n3c2c1 | 8.33 µM (active) |  |
| CCC(C)CCCCC(=O)N[C@@H](CCN)C(=O)NC(C(=O)N[C@H](CCN)C(=O)N[C@@H]1CCNC(=O)C([C@@H](C)O)NC(=O)[C@@H](CCN)NC(=O)[C@@H](CCN)NC(=O)[C@@H](CC(C)C)NC(=O)[C@H](Cc2ccccc2)NC(=O)[C@H](CCN)NC1=O)[C@@H](C)O (stereo partly drawn) ({Octanoyl(6-Me)}-[Dab][ξThr(3R)][dDab][dDab][Dab]F[dL][dDab][dDab][ξThr(3R)]; lactam 4-C) |  | 108% |
| NC1=N[C@H]2[C@H](CS[C@H]2CCCCC(=O)O)N1 |  | 111% [at 23.2 µM] |
